60 compounds from the antibiotic and cytotoxicity screens of Wong et al. (2023) can be followed below.

SMILES strings stand for the structures. The campaign covered roughly 39,000 compounds. About 3,300 (8.5%) were called active. What follows is part of a selection rich in actives, with near analogues and random picks from the rest.

For the assay, the system named is HepG2. Put plainly: cytotoxicity call (relative viability < 0.9). Particulars: 10 µM.
Take `C[C@H](CO)N1C[C@H](C)[C@H](CN(C)C(=O)c2ccccc2)OCCCC[C@H](C)Oc2ccc(NC(=O)Nc3cccc4ccccc34)cc2C1=O`: the cytotoxicity call is “inactive”.

Consider `C[C@@H]1CCCCO[C@@H](CN(C)C(=O)NC2CCCCC2)[C@H](C)CN([C@H](C)CO)C(=O)c2cc(NC(=O)NC3CCCCC3)ccc2O1`, for which the cytotoxicity call was “inactive”.

Regarding `COc1ccc(S(=O)(=O)N(C)C[C@H]2Oc3c(NS(=O)(=O)c4cn(C)cn4)cccc3C(=O)N([C@@H](C)CO)C[C@@H]2C)cc1`, the cytotoxicity call is “inactive”.

For the compound `COc1ccc(NC(=O)N2C[C@H](O)COC[C@H]3O[C@@H](CC(=O)NC4Cc5ccccc5C4)CC[C@@H]32)cc1`, the cytotoxicity call is “inactive”.

On to `CCCC#Cc1ccc2c(c1)O[C@@H](CN(C)S(=O)(=O)c1cccc(F)c1)[C@@H](C)CN([C@@H](C)CO)S2(=O)=O`, for which the cytotoxicity call was “inactive”.

Turning to `C[C@H](CO)N1C[C@H](C)[C@@H](CN(C)C(=O)Nc2ccc(C(F)(F)F)cc2)Oc2c(NS(=O)(=O)c3ccc(Cl)cc3)cccc2C1=O`, the cytotoxicity call is “inactive”.

`O=C(CCCCCCC(=O)NO)NO`: the cytotoxicity call was “inactive”.

As for `C[C@H](CO)N1C[C@H](C)[C@H](CN(C)Cc2ccc3c(c2)OCO3)OCCCC[C@H](C)Oc2ccc(NC(=O)Nc3ccc(F)cc3)cc2C1=O`, the cytotoxicity call is “inactive”.

`C[C@@H]1CN([C@@H](C)CO)C(=O)c2cc(NC(=O)CCCCCC(=O)Nc3ccccc3N)ccc2O[C@@H]1CN(C)CC1CCCCC1`: the cytotoxicity call was “inactive”.

With `Cc1ccc(S(=O)(=O)N(C)C[C@@H]2Oc3ccc(NC(=O)C4CC4)cc3CC(=O)N([C@@H](C)CO)C[C@@H]2C)cc1`, the cytotoxicity call is “active”.

As to `C[C@@H]1CN([C@@H](C)CO)C(=O)CCCn2nncc2CO[C@@H]1CN(C)C(=O)Nc1ccc2c(c1)OCO2`, the cytotoxicity call is “inactive”.

For `COc1ccc(C=CC(=O)c2ccc(O)cc2O)cc1`, the cytotoxicity call is “inactive”.

Consider `C[C@H]1CN([C@@H](C)CO)C(=O)Cc2cc(NC(=O)c3ccncc3)ccc2O[C@H]1CN(C)Cc1ccc(Oc2ccccc2)cc1`, for which the cytotoxicity call is “inactive”.

Take `C[C@H]1CN([C@@H](C)CO)S(=O)(=O)c2ccc(Br)cc2O[C@@H]1CN(C)C(=O)Nc1ccc2c(c1)OCO2`: the cytotoxicity call is “inactive”.

Take `C[C@@H]1CN([C@@H](C)CO)C(=O)c2cccc(NC(=O)c3nc4ccccc4s3)c2O[C@@H]1CN(C)Cc1ccc(Oc2ccccc2)cc1`: the cytotoxicity call is “inactive”.

With `C[C@@H]1CN([C@@H](C)CO)C(=O)c2cc(NC(=O)Nc3ccc4c(c3)OCO4)ccc2O[C@H]1CN(C)Cc1ccc(Oc2ccccc2)cc1`, the cytotoxicity call was “inactive”.

For `Cc1noc(C)c1NC(=O)Nc1ccc2c(c1)C(=O)N([C@@H](C)CO)C[C@@H](C)[C@@H](CN(C)C(=O)Nc1ccc(C(F)(F)F)cc1)OCCCC[C@@H](C)O2`, the cytotoxicity call is “inactive”.

In the case of `COc1cccc(-c2cnc3c(c2)C(=O)N([C@H](C)CO)C[C@H](C)[C@H](CN(C)S(=O)(=O)c2cccc(OC)c2)O3)c1`, the cytotoxicity call was “inactive”.

For the compound `C[C@@H]1CN([C@H](C)CO)C(=O)CCCn2cc(nn2)CO[C@@H]1CN(C)S(=O)(=O)c1ccc2c(c1)OCCCO2`, the cytotoxicity call is “inactive”.

For the compound `O=C(C1=C[C@@H](c2coc3ccccc3c2=O)C[C@@H](OCCCCO)O1)N1CCN(Cc2ccc3c(c2)OCO3)CC1`, the cytotoxicity call is “inactive”.

`C[C@@H]1O[C@H](O[C@@H]2[C@H](O)C[C@@]3(C)[C@@H](CC[C@]4(C)[C@H]3CC=C3[C@H]5CC(C)(C)CC[C@@]5(C(=O)O[C@H]5O[C@@H](C)[C@@H](O)[C@H](O[C@H]6OC[C@@H](O)[C@@H](O)[C@@H]6O)[C@H]5O[C@@H]5O[C@H](C)[C@H](O)[C@H](O[C@@H]6OC[C@H](O)[C@H](O[C@@H]7O[C@H](C)[C@@H](O)[C@H](O)[C@@H]7O)[C@H]6O)[C@H]5O)[C@@H](O)C[C@@]34C)[C@]2(C)CO)[C@@H](O)[C@H](O[C@H]2OC[C@@H](O)[C@@H](O[C@H]3OC[C@@H](O[C@H]4OC[C@@](O)(CO)[C@@H]4O)[C@@H](O)[C@@H]3O)[C@@H]2O)[C@@H]1O`: the cytotoxicity call is “inactive”.

On to `O=C(C=Cc1ccc(O)c(O)c1)OC1CC(O)(C(=O)O)CC(O)C1O` (stereo not given), for which the cytotoxicity call is “inactive”.

`CC[C@@H](C)[C@H]1O[C@@]2(CC[C@@H]1C)C[C@H]1C[C@@H](CC=C(C)[C@@H](O[C@H]3C[C@@H](OC)[C@@H](O[C@H]4C[C@@H](OC)[C@@H](O)[C@@H](C)O4)[C@@H](C)O3)[C@@H](C)C=CC=C3CO[C@H]4[C@@H](O)C(C)=C[C@@H](C(=O)O1)[C@]34O)O2.CO[C@H]1C[C@@H](O[C@@H]2[C@@H](OC)C[C@@H](O[C@@H]3C(C)=CC[C@@H]4C[C@@H](C[C@@]5(CC[C@@H](C)[C@H](C(C)C)O5)O4)OC(=O)[C@@H]4C=C(C)[C@H](O)[C@@H]5OCC(=CC=C[C@@H]3C)[C@@]45O)O[C@@H]2C)O[C@@H](C)[C@@H]1O`: the cytotoxicity call is “active”.

For `COc1ccc(S(=O)(=O)N(C)C[C@@H]2OCCCC[C@@H](C)Oc3ccc(NS(=O)(=O)c4ccc(Cl)cc4)cc3C(=O)N([C@H](C)CO)C[C@H]2C)cc1`, the cytotoxicity call was “active”.

As for `CC1=CC(C)(C)N(C(=O)Nc2ccc(C)cc2)c2ccccc21`, the cytotoxicity call was “inactive”.

Turning to `Cc1cc(CN)cc(C)c1NC(=O)c1ccc(-c2cc(Cl)ccc2Cl)o1`, the cytotoxicity call is “active”.

In the case of `C[C@H]1CN([C@@H](C)CO)C(=O)Cc2cc(NC(=O)CCC(F)(F)F)ccc2O[C@@H]1CN(C)S(=O)(=O)c1ccccc1`, the cytotoxicity call was “inactive”.

On to `Nc1ncnc2c1ncn2[C@H]1O[C@H](COP(=O)(O)O)[C@@H](O)[C@H]1O`, for which the cytotoxicity call is “inactive”.

As for `C[C@H](CO)N1C[C@H](C)[C@@H](CN(C)Cc2ccc(C(=O)Nc3ccccc3N)cc2)Oc2c(NC(=O)c3nc4ccccc4s3)cccc2C1=O`, the cytotoxicity call is “active”.

As to `CON=C(C(=O)NC1C(=O)N2C(C(=O)O)=C(C[N+]3(C)CCCC3)CSC12)c1csc(N)n1.[Cl-]` (stereo not given), the cytotoxicity call is “inactive”.

As for `O=C1C(O)=C(O)C(=O)C(O)=C1O`, the cytotoxicity call was “active”.

Consider `CCS(=O)(=O)N1CC[C@]2(CC1)CN([C@H](CO)c1c2c2ccc(cc2n1C)OC)C(=O)Nc1c(noc1C)C`, for which the cytotoxicity call is “inactive”.

Consider `Cc1noc(C)c1NC(=O)Nc1ccc2c(c1)C(=O)N([C@H](C)CO)C[C@H](C)[C@@H](CN(C)C(=O)Nc1ccccc1)OCCCC[C@@H](C)O2`, for which the cytotoxicity call is “inactive”.

For the compound `COCCOC(=O)N1C(=O)[C@@]2(c3cc(C#Cc4ccc(OC)cc4)ccc31)[C@H](C(=O)N1CCCCCCC1)[C@H]1C(=O)O[C@H](c3ccccc3)[C@H](c3ccccc3)N1[C@@H]2c1ccc(OCCO)cc1`, the cytotoxicity call was “inactive”.

In the case of `C[C@@H]1CCCCO[C@H](CN(C)C(=O)Cc2ccccc2)[C@@H](C)CN([C@@H](C)CO)C(=O)c2cc(NC(=O)CCC(F)(F)F)ccc2O1`, the cytotoxicity call was “inactive”.

Turning to `COc1ccc(OCCC(=O)NN)cc1`, the cytotoxicity call is “inactive”.

As for `COc1ccc2c3c([nH]c2c1)[C@H](CO)N(C[C@]13CCN(CC1)C(=O)Nc1ccc(cc1)F)C(=O)c1ccc(cc1)F`, the cytotoxicity call is “inactive”.

With `C[C@H](CO)N1C[C@H](C)[C@H](CN(C)Cc2ccc(-c3ccccc3)cc2)Oc2ccc(NC(=O)Nc3ccc4c(c3)OCO4)cc2CC1=O`, the cytotoxicity call was “active”.

As to `COc1ccccc1S(=O)(=O)N(C)C[C@H]1Oc2ncc(Br)cc2C(=O)N([C@@H](C)CO)C[C@H]1C`, the cytotoxicity call was “inactive”.

As to `C[C@@H]1CCCCO[C@@H](CN(C)C(=O)CCC(F)(F)F)[C@H](C)CN([C@@H](C)CO)C(=O)c2cc(NC(=O)CCC(F)(F)F)ccc2O1`, the cytotoxicity call is “inactive”.

For the compound `C[C@@H]1CN([C@@H](C)CO)C(=O)c2cc(NC(=O)c3ccccc3)ccc2O[C@@H](C)CCCCO[C@H]1CN(C)CC1CCCCC1`, the cytotoxicity call is “active”.

Take `C[C@@H]1CN([C@@H](C)CO)C(=O)c2cc(Br)cnc2O[C@@H]1CN(C)S(=O)(=O)c1ccccc1`: the cytotoxicity call is “inactive”.

With `COc1ccc([C@H]([C@H](Cc2ccccc2)OC(C)=O)N(C[C@H](/C=C/c2ccccc2)NC(=O)C(Cl)(Cl)Cl)[C@@H](Cc2ccccc2)C(OC)OC)cc1`, the cytotoxicity call is “inactive”.

For the compound `C[C@@H]1CN([C@@H](C)CO)C(=O)Cc2cc(NC(=O)CCC(F)(F)F)ccc2O[C@@H]1CN(C)S(=O)(=O)c1cccs1`, the cytotoxicity call is “inactive”.

Take `C[C@@H]1CN([C@H](C)CO)C(=O)Cc2cc(NC(=O)CCC(F)(F)F)ccc2O[C@@H]1CN(C)Cc1ccc(Oc2ccccc2)cc1`: the cytotoxicity call was “active”.

Consider `Cc1noc(C)c1NC(=O)Nc1ccc2c(c1)C(=O)N([C@H](C)CO)C[C@H](C)[C@H](CN(C)S(=O)(=O)c1ccccc1)OCCCC[C@H](C)O2`, for which the cytotoxicity call is “inactive”.

In the case of `CCCCCCCCCCCCCCCCCCOC[C@H](COP(=O)(O)O[C@H]1[C@@H](O)[C@@H](O)[C@@H](O)C[C@@H]1OC)OC`, the cytotoxicity call is “inactive”.

Take `CC(=O)Oc1cccc(O)c1`: the cytotoxicity call was “inactive”.

With `N[C@H](C(=O)O)[C@H](O)c1ccc(O)c(O)c1`, the cytotoxicity call was “inactive”.

For the compound `O=C/C=C/c1ccccc1Cl`, the cytotoxicity call was “inactive”.

Take `COc1cccc(NC(=O)N(C)C[C@@H]2Oc3cc(C#Cc4ccncc4)ccc3S(=O)(=O)N([C@H](C)CO)C[C@H]2C)c1`: the cytotoxicity call was “active”.

On to `O=C(/C=C/c1ccc(O)c(O)c1)O[C@@H]1C[C@](OC(=O)/C=C/c2ccc(O)c(O)c2)(C(=O)O)C[C@@H](O)[C@H]1O`, for which the cytotoxicity call is “inactive”.

`C[C@H]1CCCCO[C@@H](CN(C)C(=O)Nc2ccc(F)cc2)[C@@H](C)CN([C@@H](C)CO)C(=O)c2cc(NC(=O)Nc3ccccc3)ccc2O1`: the cytotoxicity call was “inactive”.

In the case of `C[C@H]1CN([C@@H](C)CO)C(=O)Cc2cc(NS(=O)(=O)c3cccs3)ccc2O[C@H]1CN(C)Cc1ccncc1`, the cytotoxicity call is “inactive”.

Regarding `COCC#Cc1ccc2c(c1)O[C@@H](CN(C)C(=O)c1ccccc1F)[C@H](C)CN([C@@H](C)CO)S2(=O)=O`, the cytotoxicity call was “inactive”.

For the compound `C[C@H](CO)N1C[C@H](C)[C@H](CN(C)CC2CCCCC2)OCCCC[C@H](C)Oc2ccc(NC(=O)Nc3ccc(C(F)(F)F)cc3)cc2C1=O`, the cytotoxicity call was “active”.

Take `COc1ccc(S(=O)(=O)Nc2ccc3c(c2)C(=O)N([C@H](C)CO)C[C@@H](C)[C@H](CN(C)C(=O)C2CCCCC2)OCCCC[C@H](C)O3)cc1`: the cytotoxicity call was “inactive”.

As to `C[C@H](CO)N1C[C@H](C)[C@H](CN(C)C(=O)Nc2ccc3c(c2)OCO3)Oc2c(NC(=O)C3CCOCC3)cccc2C1=O`, the cytotoxicity call was “inactive”.

Take `C[C@H](CO)N1C[C@H](C)[C@@H](CN(C)C(=O)c2cccnc2)Oc2cc(-c3cccc(C#N)c3)ccc2S1(=O)=O`: the cytotoxicity call was “inactive”.

With `COc1ccc(S(=O)(=O)N(C)C[C@@H]2Oc3ccc(NS(C)(=O)=O)cc3CC(=O)N([C@H](C)CO)C[C@@H]2C)cc1`, the cytotoxicity call was “inactive”.
